In PubChem BioAssay AID1066 (SRMLSC, 2008):
About 790 (0.42%) of roughly 190,000 compounds were called active. The full list was thinned out, with actives kept by preference. Unmarked numbers belong to inactive results.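 Rule for the calls: active = inhibition above a set limit, the median over all tested compounds plus 3 SD (cut at about 9.5% in these data); inconclusive = no clear call, values can overlap the other calls; inactive = the rest.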

The molecules below were run on HMG-CoA reductase (Enterococcus faecalis, mvaE) (assay: inhibitors of E. faecalis class II HMGR, primary screen, biochemical, Enterococcus faecalis (AID 1066;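 note: enzyme runs in reverse so mevalonate oxidation gives rising NADPH absorbance; 0% = complete reaction with DMSO and 100% = background rate lacking mevalonate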)). Conditions: purified E. faecalis HMGR, NADPH absorbance 340 nm kinetic; at 10 µM; active compounds read high.

| Structure (SMILES) | inhibition |
| --- | --- |
| O=C(CCN1c2ccccc2Sc2ccccc21)Nc1ccccc1 | -1.11% |
| CN(C)/C=C/C(=O)c1cnc2sccn2c1=O | 2.25% |
| Oc1cccc2ccc(/C=C/c3ccc(Br)s3)nc12 | 0.35% |
| O=C(Cn1cnc([N+](=O)[O-])n1)NCCc1ccccc1 | 3.82% |
| O=C(Nc1cccc(Cl)c1)Nc1ccccc1NS(=O)(=O)c1cccs1 | -2.46% |
| CCC(=O)/C=C1\Sc2ccccc2N1CC | 11.8% (active) |
| CC(=O)Nc1ccc(S(=O)(=O)N2CCN(C3CCCCCCC3)CC2)cc1 | -5.25% |
| COc1ccc(NC(=O)c2ccccc2CC[N+](=O)[O-])cc1 | -3.38% |
| COc1ccccc1C(=O)NNC(=O)c1ccc(NC(=O)c2ccccc2)cc1 | 15.3% (active) |
| Cc1ccc(NC(=O)Nc2cccc(C(F)(F)F)c2)nc1 | -0.23% |
| CCn1c(/C=C/c2ccc([N+](=O)[O-])o2)nc2ccccc2c1=O | -2.94% |
| CC(=O)N/C(=C/c1ccc(OC(F)F)cc1)C(=O)O | 0.04% |
| NC(=O)COc1ccc(C23CC4CC(CC(C4)C2)C3)cc1 | 6.59% |
| O=C(CCC(=O)NNc1nc2ccccc2c2nc(-c3ccccc3)nn12)NCCCN1CCCC1=O | 11.7% (active) |
| CC(=O)Nc1ccc(S(=O)(=O)N2CCCC2C(=O)O)cc1 (centres undefined) | 18.5% (active) |
| CC(CCn1cccn1)NC(=O)CCc1nnc(CCc2ccccc2)o1 (centres undefined) | -1.69% |
| CNCC(O)CN1CCN(c2ccccc2OC)CC1 (centres undefined) | -5.06% |
| COC(=O)C1=C(C)N(C)C(=O)NC1c1ccc([N+](=O)[O-])o1 (centres undefined) | 0.43% |
| CCOc1ccc(C(c2c(C)[nH][nH]c2=O)c2c(C)[nH][nH]c2=O)cc1OCC | -2.78% |
| C/C(=N\NS(=O)(=O)c1ccc(Cl)cc1)c1ccc(NC(=O)c2ccco2)cc1 | 2.58% |
| CCC(=O)Nc1sc(C(=O)Nc2ccccc2)c(C)c1C(=O)OC | 13% (active) |
| C/C(=N\NC(=O)NC1CCCCC1)c1ccc(OC(F)F)cc1OC(F)F | -0.33% |
| CCN(C(=O)c1ccc(Br)cc1)c1ccccc1 | -0.76% |
| COc1ccc(-c2cc(-c3ccc(N)cc3)nc(N)c2C#N)cc1OC | 11.6% (active) |

| Structure (SMILES) | inhibition |
| --- | --- |
| C[C@@H](O)c1nc2ccccc2n1N | 0.29% |
| CC(=O)Nc1ccc(C(=O)CSc2nnc(Cc3ccccc3)o2)cc1 | 20.1% (active) |
| NC(N)=NCCCc1cn(CC(=O)N2CCNCC2)nn1 | -8.27% |
| COc1ccc(-n2c(O)c(C=NCC(c3ccco3)N3CCCC3)c3ccccc3c2=O)cc1OC (centres undefined) | 3.15% |
| Cc1cc(NC(=O)CSc2nc3c(cc2C#N)CCCCC3)no1 | -2.85% |
| COc1cc(NC(=O)c2ccccc2NS(=O)(=O)c2ccc(Cl)s2)cc(OC)c1 | -0.12% |
| Cc1noc(/C=C/c2ccco2)c1S(=O)(=O)N1CCC(C(=O)Nc2ccc(Cl)cn2)CC1 | 0.34% |
| CCC(=O)Nc1ccc(Nc2nc(Cl)nc(Nc3ccc(NC(=O)CC)cc3)n2)cc1 | -2.77% |
| CCOc1cc(-c2cc(-c3ccc(OC)cc3)nc(N)c2C#N)ccc1O | -5.02% |
| CCOc1ccc(NC(=O)CN2CCN(CC(=O)Nc3ccc(OC)cc3)CC2)cc1 | 11.1% (active) |
| CCc1cccc(C)c1NC(=O)COC(=O)Cc1ccsc1 | 0.78% |
| O=C(c1ccccc1)c1ccc(OC(=O)N2CCCC2)cc1 | -3.15% |
| Cc1cc(C(=O)COC(=O)C2CC2)c(C)n1-c1ccc(F)cc1 | 2.01% |
| COc1ccc(F)cc1C(=O)C1CCCN(C(=O)CCc2ccccn2)C1 (centres undefined) | -4.06% |
| CCOC(=O)C1CCN(C(=O)/C=C/c2cc(OC)c(OC)c(OC)c2)CC1 | -1.76% |
| Cc1ccc(Cl)c(NC(=O)CN(C)CC(=O)Nc2ccc(F)c(F)c2F)c1Cl | -3.18% |
| COC(=O)c1ccccc1NS(=O)(=O)c1ccc2[nH]c(=O)[nH]c2c1 | -1.55% |
| N#CC(=C1SC=CS1)c1nc(-c2ccccc2)cs1 | -4.9% |
| COC(=O)c1c(NC(=O)c2c(Cl)cnn2C)sc(C)c1C | 11% (active) |
| CC(O)c1cccc(NC(=O)Cc2cccc3ccccc23)c1 (centres undefined) | -6.15% |
| Cc1ccc(CSc2nc3[nH]ncc3c(=O)[nH]2)cc1 | -1.81% |
| Cc1[nH]c2ccccc2c1/C=C(/C#N)C(=O)NC(C)C | -0.57% |
| COc1cccc(Cn2cnc3c([N+](=O)[O-])c(C)c(C)cc32)c1 | -3.58% |
| CC1(C)CCc2nc(SCc3ccccc3)c(C#N)cc2C1 | 13.3% (active) |

| Structure (SMILES) | inhibition |
| --- | --- |
| COc1ccc(C2C(C#N)=C(N)N(c3ncn[nH]3)C3=C2C(=O)CCC3)cc1 (centres undefined) | 3.99% |
| O=C(CSc1nnc(Cn2cnc3ccccc32)o1)c1ccccc1 | -2.99% |
| Cc1c(NC(=S)NC(=O)CCc2ccccc2)c(=O)n(-c2ccccc2)n1C | -5.41% |
| COc1cc(NC(=O)N2CCOCC2)cc(OC)c1 | -5.26% |
| Cc1cccc(-c2nc3ccccc3c(=O)n2NC(=O)Cc2ccc(Cl)cc2)c1 | 2.94% |
| CC(C)(C)C(=O)N1CCC[C@@]1(CO)C(=O)O | -3.2% |
| Cc1nn(CCOc2ccc(Br)cc2)c(C)c1[N+](=O)[O-] | -5.05% |
| CCN(CC)c1ccc(S(=O)(=O)N2CCOCC2)cc1NC(=O)CSc1cccc[n+]1[O-] | -6.45% |
| COCCCNCC(=O)Nc1sc(C)c(C)c1C(=O)OC | 1.07% |
| Cc1ccc(Sc2ccncc2S(N)(=O)=O)cc1 | -1.29% |
| N/C(=N\OC(=O)COc1ccc([N+](=O)[O-])cc1)c1ccc(Br)cc1 | -0.17% |
| C=CCn1c(=NC(=O)c2cccs2)sc2cc(NC(C)=O)ccc21 | -0.47% |
| CCCOCC(O)CC(CC)C(=O)NNC(=S)Nc1ccccc1 (centres undefined) | -0.14% |
| C=CCN(CC=C)CCOc1ccccc1[N+](=O)[O-] | -2.7% |
| CCC(C)(C)NC(=O)CN(Cc1cccs1)C(=O)CNS(=O)(=O)c1ccc(F)cc1 | -1.17% |
| COc1ccc(N2C(=O)C(Cc3ccccc3)NC2=S)cc1 (centres undefined) | -5.65% |
| CCCCN1C(=O)/C(=C(/C#N)C(N)=O)c2ccccc21 | -0.52% |
| CC(=O)Oc1ccccc1C1=NN(C(C)=O)C(c2ccccc2)C1 (centres undefined) | -1.75% |
| O=C(COC(=O)CNS(=O)(=O)c1ccccc1)NC12CC3CC(CC(C3)C1)C2 | -0.89% |
| COc1ccc(NC(=O)N2CCCC(c3nc(-c4ccc(F)cc4)no3)C2)cc1 (centres undefined) | 1.89% |
| COc1ccc(NC(=O)c2sc(N)nc2-c2ccccc2)cc1 | 3.25% |
| Cc1ccc(SCCC(=O)NCc2ccccn2)cc1 | 1.33% |
| NNC(=O)C1CC(O)CN1S(=O)(=O)c1ccc(Cl)cc1 (centres undefined) | -8.75% |
| O=C1c2ccccc2NC(c2ccccn2)N1NS(=O)(=O)c1ccccc1 (centres undefined) | -5.78% |

| Structure (SMILES) | inhibition |
| --- | --- |
| O=C(Nc1ccccc1)N1CCN(C(=O)Nc2ccccc2)CC1 | -2.68% |
| Cc1[nH][nH]c(=O)c1C(c1ccc2c(c1)OCO2)c1c(C)[nH][nH]c1=O | 4.7% |
| CC(C)CC(CC(C)C)=NNC(=O)c1ccc(CSc2nncn2C)cc1 | 1.23% |
| CCSc1nc(-c2ccc(OC)cc2)cc(-c2ccc(OC)cc2)c1C#N | -8.44% |
| CC(Sc1nnnn1C1CCCCC1)C(=O)O (centres undefined) | 3.4% |
| O=C(Cc1ccc([N+](=O)[O-])cc1)N/N=C/c1ccco1 | 3.38% |
| Cc1cccc(-n2cc(CN3CCN(C(=O)c4ncn[nH]4)CC3)c(-c3cccc(F)c3)n2)c1 | -4.4% |
| S=c1[nH]ccn1-c1ccc(Cl)cc1 | -3.58% |
| COc1cc(NC(=S)N2CCCC(C)C2)cc(OC)c1OC (centres undefined) | 0.35% |
| COc1ccc(C(=O)Nc2ccccc2C(=O)N/N=C/c2ccccc2OC)cc1 | -0.76% |
| CCOC(=O)CNC(=O)CSc1ccc2nnc(-c3cccnc3)n2n1 | -1.15% |
| CS(=O)(=O)N(Cc1ccccc1)c1ccc(C(=O)NN=C2CCCCCC2)cc1 | -2.77% |
| CCOC(=O)Cn1nnnc1C | -2.01% |
| COC(=O)/C(NC(C)=O)=C(\C)c1ccc(Cl)cc1 | -0.22% |
| CCOC(=O)C1(O)CC(C)=NN1C(=O)c1cccc(Br)c1 (centres undefined) | 16.5% (active) |
| CCN(CC)CCNc1nc(-c2ccc(OC(F)F)cc2)c(C)s1 | -4.92% |
| CC1=NN(C(=O)c2ccccc2Br)C(O)(c2cccnc2)C1 (centres undefined) | 0.91% |
| CCN1/C(=C/c2ccc3ccc(C)cc3[n+]2CC)Sc2ccccc21 | -2.41% |
| CN(CC(=O)Nc1ccccc1[N+](=O)[O-])Cc1ccc(Br)cc1 | -2.46% |
| O=C1CC(N2CCN(c3ccc(F)cc3)CC2)C(=O)N1c1ccccc1 (centres undefined) | -3% |
| Cc1ncc([N+](=O)[O-])n1CCOC(=O)c1ccc(Br)cc1 | 10% (active) |
| CCOC(=O)c1c(NC(=O)c2cccs2)sc(C)c1C | 0.72% |
